High-throughput results from PubChem.
CendR NRP1 mod – modulators of CendR peptide binding to NRP-1, primary screen, biochemical, fluorescence polarization, uHTS; FAM-RPARPAR peptide binding to NRP-1; inhibition, % at 25 µM; actives 0.85% (n = 360,000); AID 602438, 2012;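 active = inhibition or corrected inhibition above about 18%, plus a signal ratio from 0.5 to 1.5, limit read from the data, passing the limit was not always enough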
PglD inh – C. jejuni PglD acetyltransferase inhibitors, primary screen, biochemical, DTNB colorimetric, single point. actives 0.098% (n = 360,000). AID 602405, 2012. purified PglD enzyme, DTNB colorimetric CoA detection. inhibition, % at 12.5 µM; in the data active = inhibition above about 16%, passing the limit was not always enough
ERp5 inh – inhibitors of ERp5-driven insulin aggregation, primary screen, biochemical, turbidity, absorbance 650 nm, single point | Protein disulfide-isomerase A6 (Homo sapiens), Q15084 | inhibition, % at 9.99 µM | 90 min | actives 0.05% (n = 350,000);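 active = mean replicate inhibition above about 25%, with every replicate also reaching it, limit read from the data, passing the limit was not always enough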
ALR inh – inhibitors of human ALR sulfhydryl oxidase, primary screen, biochemical, H2O2 detection, HRP-luminol luminescence, single point; FAD-linked sulfhydryl oxidase ALR (Homo sapiens), P55789; inhibition, % (concentration not given with the values); actives 3.8% (n = 290,000); purified ALR, DTT oxidation; AID 485317, 2010;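 active = mean replicate inhibition above about 79%, with every replicate also reaching it, limit read from the data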
PDI inh – inhibitors of human PDI, primary screen, biochemical, turbidity, single point, plate reader. Protein disulfide-isomerase (Homo sapiens), P07237. PDI insulin aggregation turbidity, A650, 90 min. inhibition, % at 10 µM. actives 0.052% (n = 350,000);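 active = mean inhibition across replicates of 30% or more, whatever share of single replicates reach that level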
Target sequence (P07237 whole entry, looked up): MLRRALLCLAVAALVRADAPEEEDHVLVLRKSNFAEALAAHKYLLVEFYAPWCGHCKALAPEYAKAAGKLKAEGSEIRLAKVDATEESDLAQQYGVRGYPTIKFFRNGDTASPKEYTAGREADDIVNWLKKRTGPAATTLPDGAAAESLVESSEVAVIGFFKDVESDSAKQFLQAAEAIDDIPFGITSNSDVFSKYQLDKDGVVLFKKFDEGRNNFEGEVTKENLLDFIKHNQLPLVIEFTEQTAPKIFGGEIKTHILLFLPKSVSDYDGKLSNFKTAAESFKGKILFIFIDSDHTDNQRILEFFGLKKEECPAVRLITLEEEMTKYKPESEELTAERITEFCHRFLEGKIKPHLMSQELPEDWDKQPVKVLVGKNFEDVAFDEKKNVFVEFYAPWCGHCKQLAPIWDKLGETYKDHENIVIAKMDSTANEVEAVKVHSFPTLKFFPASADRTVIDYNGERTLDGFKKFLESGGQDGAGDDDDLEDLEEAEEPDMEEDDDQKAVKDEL
ARNT TACC3 PPI – disruptors of ARNT/TACC3 protein interaction, primary screen, biochemical, AlphaScreen, single concentration; Transforming acidic coiled-coil-containing protein 3 (Homo sapiens), Q9Y6A5; AlphaScreen His-ARNT PAS-B/GST-TACC3 binding, luminescence; TACC3 fragment carries E629A point mutation; inhibition, % at 9.99 µM; actives 0.66% (n = 390,000); AID 623870, 2012;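 active = mean inhibition of replicates at least 50% and at least half of replicates each reaching 50%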
Of the large screens only hits and unclear results are named; the others gave an inactive call. The full list was thinned out, with hits kept by preference.

COc1cccc(-c2ccc3n(c2=O)C[C@@H]2[C@@H](CO)[C@H](C(=O)NCC4CC4)N(C)[C@H]32)c1	none (no result: CendR NRP1 mod, ALR inh, PDI inh)
O=C1COc2ccc(C(=O)COC(=O)c3cc(S(=O)(=O)N4CCOCC4)ccc3F)cc2N1	none
COc1ccccc1OCCC(=O)OCC(=O)NCc1ccc(F)cc1	none (no result: ALR inh)
OCC[C@@H]1C[C@@H](O)[C@H](O)[C@]2(OCc3ccccc32)O1	CendR NRP1 mod 27
CC(=O)N1CC[C@@H]2[C@H](CO)Nc3ccc(-c4ccccc4)cc3[C@@H]21	none (no result: CendR NRP1 mod, ALR inh, PDI inh)
C/C(=N\N1CCN(C2c3ccccc3-c3ccccc32)CC1)c1cccnc1	none (no result: ERp5 inh)
CNC(=O)C[C@H]1CC[C@@H]2[C@H](COC[C@H](O)CN2S(=O)(=O)c2ccccc2Cl)O1	none (no result: CendR NRP1 mod, ERp5 inh, ALR inh, PDI inh)
CCC(C)c1c(O)nc(SCc2ccccc2)[nH]c1=O (stereo unspecified)	ALR inh 98.6 (no result: ERp5 inh)
Cc1ccc(NC(=O)CSc2nc(N)cc(=O)[nH]2)cc1S(=O)(=O)N1CCCCCC1	ALR inh 99
CCOCCCNC(=O)CS(=O)(=O)Cc1nc(-c2cccc(OC)c2)oc1C	ALR inh 98.0 (no result: ERp5 inh, ARNT TACC3 PPI)
Cc1cc2nc(CS)[nH]c2cc1C	ALR inh 98.8
COc1ccc(S(=O)(=O)N(C)C[C@@H]2Oc3ccc(NC(=O)C4CC4)cc3C(=O)N([C@H](C)CO)C[C@H]2C)cc1	PglD inh 16 (no result: CendR NRP1 mod, ALR inh, PDI inh)
C[C@@H]1CCCCO[C@@H](CN(C)CC2CC2)[C@@H](C)CN([C@H](C)CO)C(=O)c2cc(NS(C)(=O)=O)ccc2O1	none (no result: CendR NRP1 mod, ALR inh, PDI inh)
CC(C)n1nccc1NC(=O)COC(=O)c1ccc(NC(N)=O)cc1	CendR NRP1 mod 24
NC(=O)COc1ccc(Nc2nnc(-c3ccc(O)cc3)c3ccccc23)cc1	ALR inh 99.0
COc1cccc(NC(=O)CN(C)C(=O)c2cccc(NS(=O)(=O)c3ccc(Br)cc3)c2)c1	none (no result: ALR inh)
C[C@H](CO)N1C[C@H](C)[C@H](CN(C)Cc2ccccc2)Oc2cc(C3=CCCC3)ccc2S1(=O)=O	none (no result: CendR NRP1 mod, ALR inh, PDI inh)
OCC[C@@H]1C[C@@H](O)[C@H](O)[C@@]2(CCCc3ccccc3O2)O1	CendR NRP1 mod 25
Cc1ccccc1OCC(=O)NCC(=O)OCC(=O)c1ccc([N+](=O)[O-])cc1	ALR inh 96.6
CCc1nnc(SCC(=O)Nc2ccc(C(C)=O)cc2)nc1CC	ALR inh 99 (no result: ERp5 inh)
CCOC(=O)c1sc(NC(=O)CCN2CCCCCC2)c(C(=O)OCC)c1C	ALR inh 97 (no result: ARNT TACC3 PPI)
CN1c2ccc(Br)cc2[C@@H]2[C@@H](CCN2C(=O)C2CCCCC2)[C@@H]1CO	none (no result: CendR NRP1 mod, ALR inh, PDI inh)
COC(=O)[C@H](Cc1ccccc1)NC(=O)N1CCN(c2ccccc2)CC1	ALR inh 85
C[C@H](CO)N1C[C@H](C)[C@H](CN(C)CC2CCCCC2)Oc2ccc(NS(C)(=O)=O)cc2C1=O	none (no result: CendR NRP1 mod, ALR inh, PDI inh, ARNT TACC3 PPI)
CC(=NNc1nc2ccccc2o1)c1cc2ccccc2cn1	none (no result: PglD inh, ALR inh)
Cc1cc(C(=O)CSc2nc3ccccc3c(=O)[nH]2)c(C)n1C	ALR inh 98.5 (no result: ERp5 inh)
CCCNC(=O)C[C@H]1CC[C@@H]2[C@H](COc3ccc(NC(=O)Nc4ccccc4)cc3C(=O)N2C)O1	none (no result: CendR NRP1 mod, ERp5 inh, ALR inh, PDI inh, ARNT TACC3 PPI)
CCN(CC)c1cccc(OCC(=O)N2c3ccccc3CC2C)c1 (stereo unspecified)	ALR inh 98.2
Cc1occc1C(=O)N/N=C/c1ccc(N(C)C)cc1	ALR inh 94
Cc1cc(C)nc(SCC(=O)Nc2ccc(S(=O)(=O)Nc3onc(C)c3C)cc2)n1	ALR inh 94
O=C1O[C@H](c2ccccc2)[C@H](c2ccccc2)N2[C@H]1[C@@H](C(=O)NC[C@H](O)c1ccccc1)[C@]1(C(=O)Nc3ccc(C#CCCO)cc31)[C@H]2c1ccc(OCCO)cc1	none (no result: CendR NRP1 mod, ALR inh, PDI inh)
CC(C)(C)CNC(=O)C1(C)CCN1C(=O)Cc1ccc(C(C)(C)C)cc1 (stereo unspecified)	CendR NRP1 mod 33 (no result: ALR inh, ARNT TACC3 PPI)
C[C@H](CO)N1C[C@H](C)[C@@H](CN(C)S(=O)(=O)c2ccccc2)OCCCC[C@H](C)Oc2ccc(NC(=O)c3ccccc3)cc2C1=O	none (no result: CendR NRP1 mod, ALR inh, PDI inh)
CN(C)c1ccc(NC(=O)CSc2nnc(C3CCCCC3)n2N)cc1	ALR inh 99
Cn1cccc1C1Nc2ccccc2NC2=C1C(=O)CC(C)(C)C2 (stereo unspecified)	CendR NRP1 mod 22.2 (no result: ERp5 inh, ARNT TACC3 PPI)
CCC(=O)N1[C@H](C#N)[C@@H](c2ccccc2-c2ccccc2)[C@H]1CO	none (no result: CendR NRP1 mod, PglD inh, ALR inh, PDI inh, ARNT TACC3 PPI)
C[C@H]1CN([C@@H](C)CO)C(=O)c2cc(-c3ccc(F)cc3)cnc2O[C@H]1CN(C)CC1CCCCC1	none (no result: CendR NRP1 mod, ALR inh, PDI inh)
